Experiment [1] deals with Atrial natriuretic peptide receptor 2 (Homo sapiens) (UniProt P20594). The experiment in a line: Natriuretic polypeptide receptor (hNpr2) antagonism - Pilot subtype selectivity assay (AID 1347050; calls by dose curve; also: potency is read from the fitted curve at half-maximal effect). A digest of the protocol: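 cGMP-sensor HEK293/hNpr2 cells; 2% GloSensor reagent 2 h RT; compounds 30 min; baseline luminescence read; 1 nM hNppC agonist 20 min RT; final luminescence read by CCD camera. Antagonism = reduced post-agonist signal.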
Sequence of Atrial natriuretic peptide receptor 2 (Homo sapiens) (P20594 whole entry, looked up): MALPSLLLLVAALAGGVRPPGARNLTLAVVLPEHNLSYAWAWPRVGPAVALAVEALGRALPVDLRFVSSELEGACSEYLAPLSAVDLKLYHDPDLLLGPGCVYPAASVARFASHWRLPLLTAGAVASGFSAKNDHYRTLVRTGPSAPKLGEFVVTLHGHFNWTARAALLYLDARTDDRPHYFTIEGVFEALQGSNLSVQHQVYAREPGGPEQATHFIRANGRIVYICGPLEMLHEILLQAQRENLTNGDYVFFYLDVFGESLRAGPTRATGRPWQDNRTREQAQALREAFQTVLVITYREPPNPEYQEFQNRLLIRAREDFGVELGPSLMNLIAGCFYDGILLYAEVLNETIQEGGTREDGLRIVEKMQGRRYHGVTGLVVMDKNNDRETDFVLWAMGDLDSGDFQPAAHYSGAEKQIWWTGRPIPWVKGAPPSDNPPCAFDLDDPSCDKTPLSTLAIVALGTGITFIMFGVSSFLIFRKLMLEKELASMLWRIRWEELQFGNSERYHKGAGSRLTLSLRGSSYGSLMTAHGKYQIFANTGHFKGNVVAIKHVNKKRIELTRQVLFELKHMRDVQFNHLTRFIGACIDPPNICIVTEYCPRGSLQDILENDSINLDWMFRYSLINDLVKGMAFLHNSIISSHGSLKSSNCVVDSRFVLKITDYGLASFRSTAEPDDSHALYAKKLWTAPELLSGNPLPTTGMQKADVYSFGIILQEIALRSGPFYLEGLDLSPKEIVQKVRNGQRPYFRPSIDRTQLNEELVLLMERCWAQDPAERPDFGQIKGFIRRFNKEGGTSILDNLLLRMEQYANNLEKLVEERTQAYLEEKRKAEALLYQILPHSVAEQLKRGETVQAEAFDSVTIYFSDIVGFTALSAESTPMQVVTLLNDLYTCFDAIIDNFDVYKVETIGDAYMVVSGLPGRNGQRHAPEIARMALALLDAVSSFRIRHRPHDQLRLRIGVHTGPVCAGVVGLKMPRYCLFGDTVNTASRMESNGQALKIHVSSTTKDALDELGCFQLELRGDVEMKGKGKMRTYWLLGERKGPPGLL

Experiment [2] is described as follows: NS1 protein of Zika virus - qHTS assay to identify small molecule inhibitors in human HEK 293 cells (AID 1347053). Also: series mostly up to about 46 µM; nearly all actives have a fitted effect of over 55% in size. In a few lines:
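Inhibition of NS1 expression was scored in HEK 293 cells given compound 1 h ahead of MR766 virus (MOI = 0.5). Following 24 h at 37 C, two anti-NS1 antibodies generated a TR-FRET signal, scaled between uninfected and infected controls.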
In general terms: qHTS replaces the single test concentration by a dilution series.

Experiment [3] concerns the target T1, Tyrosine-protein phosphatase non-receptor type substrate 1 (Homo sapiens) + Leukocyte surface antigen CD47 (Homo sapiens) (UniProt P78324+Q08722). The experiment can be described thus: CD47-SIRPalpha protein protein interaction - LANCE assay qHTS validation (AID 1347057; active = well fitted curve in the direction sought with a large enough effect in the signal ratio, with a control signal flat, not every such curve was filed as active; the % refers to the signal ratio; also: series mostly up to about 38 µM). In a few lines:
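First, His-tagged CD47 and Eu-labelled anti-His antibody met the compound for 30 min; next, site-specifically biotinylated SIRPalpha was added for 30 min; finally streptavidin-APC was added before reading the TR-FRET ratio.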
In general terms: TR-FRET usually uses a lanthanide donor and a delayed reading to cut background.

The target of experiment [4] is T1, Tyrosine-protein phosphatase non-receptor type substrate 1 (Homo sapiens) + Leukocyte surface antigen CD47 (Homo sapiens). The experiment in a line: CD47-SIRPalpha protein protein interaction - HTRF assay qHTS validation (AID 1347058; active = well fitted curve in the direction sought with a large enough effect in the signal ratio, not every such curve was filed as active; the % refers to the signal ratio; also: series mostly up to about 38 µM). A digest of the protocol: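 TR-FRET read (Ch1/Ch2 ratio) of soluble extracellular CD47 and Avi-biotinylated SIRPalpha domains in PBS pH 7.4 with 0.05% IGEPAL; 7-point compound titration. Sequential 30 min room-temperature steps; non-biotinylated SIRPalpha as control inhibitor.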

Experiment [5] shares this target. The experiment can be described thus: CD47-SIRPalpha protein protein interaction - Alpha assay qHTS validation (AID 1347059).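 Also: bead proximity luminescence from CD47 binding SIRPalpha after compound preincubation with SIRPalpha.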 A digest of the protocol: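 Soluble extracellular domains: Avi-tag biotinylated SIRPalpha (25 nM) preincubated 30 min RT with compound, then 6His-CD47 (12.5 nM) 30 min; Ni-NTA acceptor and streptavidin donor beads (10 ug/mL) 30 min, AlphaScreen read. PBS pH 7.4, 0.05% IGEPAL.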

Experiment [6] concerns the target Parathyroid hormone/parathyroid hormone-related peptide receptor (Homo sapiens) (UniProt Q03431). The experiment in a line: qHTS for PTHR1 Agonists: Optimization Screen against the NCGC LOPAC library (AID 1347079).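 Also: GloSensor cAMP luminescence in HEK-293 GP2 cells expressing human PTHR1 with IBMX.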 A digest of the protocol: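 Compounds were tested across a qHTS titration. PTHR1-expressing GP2 cells report cAMP rises via GloSensor luminescence after 1 hr compound exposure at 37C with IBMX present.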

Results filed as inconclusive are left out. Active and inactive are the calls of the source. Unless noted, calls follow the shape of the dose curve; as a rule, active = well fitted curve in the direction sought with a large enough effect; inconclusive = small, poorly fitted or top-dose-only effect, or another doubt; inactive = no such curve, though single readings can be large; an effect the other way counts as inactive or inconclusive.

Sequence of Parathyroid hormone/parathyroid hormone-related peptide receptor (Homo sapiens) (Q03431 whole entry, looked up): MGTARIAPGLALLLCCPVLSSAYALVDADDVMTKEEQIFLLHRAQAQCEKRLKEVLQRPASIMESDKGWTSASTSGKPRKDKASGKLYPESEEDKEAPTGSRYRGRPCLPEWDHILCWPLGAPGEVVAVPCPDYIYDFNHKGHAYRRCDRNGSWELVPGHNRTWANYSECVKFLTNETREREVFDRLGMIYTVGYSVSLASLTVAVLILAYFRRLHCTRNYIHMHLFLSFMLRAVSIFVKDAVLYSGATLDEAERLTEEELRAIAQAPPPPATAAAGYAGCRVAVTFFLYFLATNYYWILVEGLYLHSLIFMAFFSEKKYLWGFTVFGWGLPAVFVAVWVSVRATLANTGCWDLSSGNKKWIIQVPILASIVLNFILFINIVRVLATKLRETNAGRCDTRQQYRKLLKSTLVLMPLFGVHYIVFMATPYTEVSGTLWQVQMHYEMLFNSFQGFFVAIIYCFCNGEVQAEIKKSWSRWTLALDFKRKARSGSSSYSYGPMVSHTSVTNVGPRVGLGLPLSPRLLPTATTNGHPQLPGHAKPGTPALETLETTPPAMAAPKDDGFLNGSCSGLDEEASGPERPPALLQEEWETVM
T1 sequence (P78324 whole entry, looked up): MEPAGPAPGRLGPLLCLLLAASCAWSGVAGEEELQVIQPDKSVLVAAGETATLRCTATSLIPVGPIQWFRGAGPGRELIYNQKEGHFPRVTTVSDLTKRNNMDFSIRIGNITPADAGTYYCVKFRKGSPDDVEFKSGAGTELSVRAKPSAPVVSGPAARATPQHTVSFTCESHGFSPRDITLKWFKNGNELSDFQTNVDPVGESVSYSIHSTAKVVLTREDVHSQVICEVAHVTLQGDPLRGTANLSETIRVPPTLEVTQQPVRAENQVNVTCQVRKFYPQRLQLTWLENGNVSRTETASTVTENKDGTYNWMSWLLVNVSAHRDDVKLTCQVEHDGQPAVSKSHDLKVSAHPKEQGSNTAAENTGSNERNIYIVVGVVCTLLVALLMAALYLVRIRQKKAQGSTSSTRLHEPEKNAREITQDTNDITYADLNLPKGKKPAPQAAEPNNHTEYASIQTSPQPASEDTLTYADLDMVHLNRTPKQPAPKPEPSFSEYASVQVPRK
T1 sequence (Q08722 whole entry, looked up): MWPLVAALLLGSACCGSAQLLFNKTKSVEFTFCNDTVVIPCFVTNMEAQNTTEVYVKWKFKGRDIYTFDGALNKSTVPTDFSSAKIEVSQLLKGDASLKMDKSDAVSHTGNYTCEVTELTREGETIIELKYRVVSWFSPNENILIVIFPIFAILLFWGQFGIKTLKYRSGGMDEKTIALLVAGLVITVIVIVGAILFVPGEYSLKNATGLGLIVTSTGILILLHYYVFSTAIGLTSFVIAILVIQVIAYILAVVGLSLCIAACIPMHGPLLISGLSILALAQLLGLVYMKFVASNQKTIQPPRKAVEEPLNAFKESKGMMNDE

Turning to `Oc1ccc(C2CNCc3sccc32)cc1O` (configuration not stated), the Potency result in experiment [1], in experiment [2], in experiment [3], in experiment [5] and in experiment [6] was “inactive” throughout. Also, in experiment [4], the result was inactive.

For `NCCNC(=O)c1ncsc1-c1cccc(F)c1`, the Potency entry in experiment [1] was “inactive”.

For `CN1C2CCC1CC(OC(=O)C(O)c1ccccc1)C2` (configuration not stated), the Potency entry in experiment [1], in experiment [2], in experiment [3], in experiment [5] and in experiment [6] was “inactive” each time. Further, the outcome in experiment [4] was inactive.

For the compound `O=C(O)CC1CCCc2ccccc2C1O` (configuration not stated), the Potency result in experiment [1], in experiment [2], in experiment [3], in experiment [5] and in experiment [6] was “inactive” each time. In addition, the outcome in experiment [4] was inactive.

For the compound `O=C(O)CNC(=O)C(CS)Cc1ccccc1` (configuration not stated), the Potency entry in experiment [1], in experiment [2], in experiment [3], in experiment [5] and in experiment [6] was “inactive” throughout. Also, in experiment [4], the result was inactive.

For the compound `CN(C)c1ccc(/C=C2\C(=O)Nc3ccccc32)cc1`, the Potency in experiment [1] was 10.4 µM (active). Further, the Potency result in experiment [2] was “inactive”.

For `CNC(=O)[C@H]1O[C@@H](n2cnc3c(NCc4cccc(I)c4)ncnc32)[C@H](O)[C@@H]1O`, the Potency result in experiment [1], in experiment [2], in experiment [3], in experiment [5] and in experiment [6] was “inactive” in each case. In experiment [4], the result was inactive.

For the compound `CC(COc1ccc(/C=C/c2ccccc2)cc1)[N+](C)(C)C` (configuration not stated), the Potency result in experiment [1] was “inactive”.

As for `CCN1/C(=C/C(C)=O)Sc2ccc(OC)cc21`, the Potency result in experiment [1], in experiment [2], in experiment [3] and in experiment [5] was “inactive” in each case. Further, the outcome in experiment [4] was inactive.

With `C[C@@H](CN1CCC(Cc2ccccc2)CC1)[C@@H](O)c1ccc(O)cc1`, the Potency entry in experiment [1], in experiment [2], in experiment [3] and in experiment [5] was “inactive” each time. For the same compound, the result in experiment [4] was inactive.

Turning to `O=C(c1ccc(OCCCc2cnc[nH]2)cc1)C1CC1`, the Potency result in experiment [1], in experiment [2], in experiment [3], in experiment [5] and in experiment [6] was “inactive” in each case. Further, in experiment [4], the outcome was inactive.

`NC(=O)C1=CN(C2OC(COP(=O)(O)OP(=O)(O)OC[C@H]3O[C@@H](n4cnc5c(N)ncnc54)[C@H](OP(=O)(O)O)[C@@H]3O)C(O)C2O)C=CC1` (some centres not stated): the Potency result in experiment [1], in experiment [2], in experiment [3], in experiment [5] and in experiment [6] was “inactive” each time. Also, the outcome in experiment [4] was inactive.

As for `N[C@@H](CC(=O)O)C(=O)O`, the Potency entry in experiment [1] was “inactive”.

For `Brc1c(Br)c(Br)c2n[nH]nc2c1Br`, the Potency entry in experiment [1], in experiment [2], in experiment [3], in experiment [5] and in experiment [6] was “inactive” in each case. Moreover, the result in experiment [4] was inactive.

With `CN1[C@@H](CC(=O)c2ccccc2)CCC[C@H]1C[C@H](O)c1ccccc1`, the Potency entry in experiment [1], in experiment [2], in experiment [3] and in experiment [5] was “inactive” in each case. In addition, in experiment [4], the outcome was inactive.

In the case of `O=C1O/C(=C/Br)CCC1c1cccc2ccccc12` (configuration not stated), the Potency in experiment [1] is 11.7 µM (active).

`C[C@@H](NC(=O)/C(C#N)=C/c1ccc(O)c(O)c1)c1ccccc1`: in experiment [1], the Potency result is “inactive”.

Consider `N=c1ccn2c(n1)O[C@H]1[C@H](O)[C@@H](CO)O[C@H]12`, for which the Potency entry in experiment [1], in experiment [2], in experiment [3], in experiment [5] and in experiment [6] was “inactive” throughout. Moreover, in experiment [4], the result was inactive.

Regarding `N#C/C(=C\c1ccc(O)c(O)c1)C(=O)NCc1ccccc1`, the Potency entry in experiment [1] was “inactive”.

On to `COc1cccc(C(=O)NCCN2CCN(c3ccc(Cl)cc3)CC2)c1`, for which the Potency result in experiment [1], in experiment [2], in experiment [3], in experiment [5] and in experiment [6] was “inactive” throughout. The outcome in experiment [4] was inactive.

As for `C=CC(N)CCC(=O)O` (configuration not stated), the Potency result in experiment [1], in experiment [2], in experiment [3], in experiment [5] and in experiment [6] was “inactive” each time. Further, the result in experiment [4] was inactive.

Take `CC1CN(S(=O)(=O)c2cccc3cnccc23)CCN1` (configuration not stated): the Potency entry in experiment [1], in experiment [2], in experiment [3], in experiment [5] and in experiment [6] was “inactive” throughout. In experiment [4], the outcome was inactive.

For `O=c1[nH]c2cc(Cl)c(Cl)cc2[nH]c1=O`, in experiment [1], the Potency entry is “inactive”.

Turning to `Cc1cc(NC(=O)Nc2ccc3c(ccn3C)c2)sn1`, the Potency result in experiment [1], in experiment [2], in experiment [3], in experiment [5] and in experiment [6] was “inactive” in each case. In addition, in experiment [4], the result was inactive.

With `C=C[C@H]1CN2CC[C@@H]1C[C@@H]2[C@@H](O)c1ccnc2ccc(OC)cc12`, the Potency entry in experiment [1] and in experiment [2] was “inactive” throughout.

Turning to `N.N.N.N.N.N.N.N.N.N.N.N.N.N.O.O.[Ru+4].[Ru+5].[Ru+5]`, the Potency entry in experiment [1] and in experiment [2] was “inactive” in each case.

For the compound `COc1cc2c(CCNC(C)=O)c[nH]c2cc1Cl`, the Potency entry in experiment [1], in experiment [2], in experiment [3] and in experiment [5] was “inactive” throughout. Moreover, in experiment [4], the outcome was inactive.

As for `Oc1cc2c(cc1O)CN(C(=S)NCCc1ccc(Cl)cc1)CCC2`, the Potency result in experiment [1], in experiment [2], in experiment [3] and in experiment [5] was “inactive” throughout. Further, in experiment [4], the result was inactive.

Turning to `NCCCS(=O)(=O)O`, the Potency entry in experiment [1], in experiment [2], in experiment [3], in experiment [5] and in experiment [6] was “inactive” in each case. Besides, the result in experiment [4] was inactive.

For `CC(C)NCC(O)COc1cccc2ccccc12` (configuration not stated), the Potency result in experiment [1], in experiment [2], in experiment [3] and in experiment [5] was “inactive” in each case. Besides, in experiment [4], the outcome was inactive.

The values above are taken from PubChem BioAssay (NCATS).
